Results reported in ChEMBL document CHEMBL3988442, “University of Dundee, Small-Polar-MMV Screening Library” (2021).
Hit rate of the full screen: of about 48,000 compounds, about 13,000 (27%) showed an effect of 50% or more. The list shows a part of the results.

Test system: Wolbachia pipientis
Test: Anti-Wolbachia Cell-Based Screen
Format: functional
Design: scale not given: in the data most compounds retested in dose-response had high values
Conditions: 5 µM

Structure (SMILES)	Percent Effect
Cc1ccc(CN2CCC3(CC2)CCN(Cc2ccoc2)CC3)cc1.O=C(O)C(F)(F)F.O=C(O)C(F)(F)F	17.41%
CCOCCn1c(=O)[nH]c2cc(C(=O)N(C)Cc3nc(C)cs3)ccc21	-23.7%
Cc1cnn(CC2CCCN2C(=O)Cc2cn3ccsc3n2)c1 (stereo not given)	12.98%
CNC(=O)[C@@H]1C[C@H](N)CN1S(=O)(=O)c1cc(Cl)cc(Cl)c1O	-28.57%
O=S1(=O)NC2(CCCN(Cc3ccc(F)cc3)C2)COc2ccccc21 (stereo not given)	98.49%
CCN(CC)C(CNC(=O)c1ccc(S(C)(=O)=O)cc1)c1ccco1 (stereo not given)	12.65%
Cc1nc[nH]c1CN1CCCn2nc(CN3CCC(F)(F)CC3)cc2C1	5.091%
Nc1nccc(N2CCCC(CO)(CCOc3ccccc3)C2)n1 (stereo not given)	-20.36%
Cc1nsc(N2CCN(C(=O)Nc3cccc(C#N)c3)CC2)n1	-11.67%
CCc1ccccc1OCCN1C[C@@H](NS(C)(=O)=O)[C@H](C(C)C)C1	0.8676%
O=C(O)C(F)(F)F.O=C(c1cccnc1)N1CCC2(CCN(C(=O)c3ccco3)CC2)C1	98.34%
COc1ccc(C(=O)O)c(OCC(=O)NC(C)c2ccccc2)c1 (stereo not given)	-11.95%
CN(C)C(=O)C1CCCN1c1ccnc2ccsc12 (stereo not given)	-11.69%
Cn1nnc2c1CCN(Cc1ccccn1)C2COCc1ccccc1.O=C(O)C(F)(F)F.O=C(O)C(F)(F)F (stereo not given)	-46.38%
Cc1cccc(-c2nc(C)nn2CC(=O)NC(C)C)c1	108.3%
CN1CCCC(Cc2ccnc3ccncc23)CC1 (stereo not given)	-6.52%
CC(C)n1cnnc1CCNCc1cn(CCC(N)=O)c2ccccc12	-8.335%
O=C([C@@H]1CCO[C@@H]2CCN(Cc3cccnc3)C[C@H]21)N1CCCCO1	13.27%
Nc1cccc(C2CN(C(=O)CN3CCOCC3)CCO2)n1 (stereo not given)	104.8%
CCN(CC1CCCO1)C(=O)Nc1ccc(OC)c(C)c1 (stereo not given)	118.7%
CC(=O)N1CCN(c2ccccc2CNc2ccc(C)cn2)CC1	1.224%
CN(C)c1ccc(C(=O)N2CCN(Cc3cscn3)CC2)cn1	116%

Structure (SMILES)	Percent Effect
CCNC(=O)NC(=O)CN1CCOC(c2ccc(Br)cc2)C1 (stereo not given)	-12.38%
CC(=O)Nc1ccccc1Sc1nc(Br)nn1C	114.6%
Cc1cccc(CN2CCC(Cc3ccccc3F)CC2)n1	-1.449%
Cc1cnn(CC2CCCN2Cc2cc(=O)n3ccccc3n2)c1 (stereo not given)	2.976%
CC(C)c1cc(C(=O)NC2CCN(CC(N)=O)CC2)nn1C(C)(C)C	128%
COc1ccc(OCCc2sc(C3(O)CCCNCC3)nc2C)cc1.Cl (stereo not given)	2.251%
O=C(NCCn1cccc1)C1CCN(C2CCCCC2)CC1	3.682%
CC(c1cccc(-c2ncccc2C#N)c1)N(C)C (stereo not given)	104.1%
Fc1cccc(N2CCCC3(C2)CN(c2ncccn2)CCO3)c1.O=C(O)C(F)(F)F.O=C(O)C(F)(F)F (stereo not given)	-1.466%
COc1ccc(Br)cc1SCCC(N)=O	101.3%
CCC1CN(C(=O)c2ncccc2O)CCC(=O)N1Cc1ccccc1 (stereo not given)	-8.07%
O=C(C1CCCc2[nH]ncc21)N1CCCCCC1 (stereo not given)	7.18%
COCC(O)CNC(=O)c1coc(COc2ccc3sc(C)nc3c2)n1 (stereo not given)	-2.868%
COc1cc(C)ccc1OCC(=O)NS(=O)(=O)c1ccc(Br)s1	133.3%
CN1CCCC[C@@H]2[C@H]1[C@@H](c1ccccc1)CCN2C(=O)c1ccccc1	-7.424%
Cc1ccc2c(c1)[C@@H](CC(=O)N1CCN(C)CC1)CCO2	86.47%
O=C(CCC(=O)N1CCC(Cc2ccc(CO)cc2)C1)c1ccccc1 (stereo not given)	-6.413%
C[C@@H]1CN(C2CCN(c3ccccc3F)CC2)CC[C@]1(C)O	-26.42%
N#Cc1cccnc1NCc1cccnc1N1CCC(C(N)=O)CC1	-4.129%
CC1CCCN(S(=O)(=O)NCCN/C(O)=C2/N=CC=CC2=O)C1 (stereo not given)	-6.366%
O=C(CCNc1ncccn1)NCc1cccc(OC(F)F)c1	-10.33%
Cc1nn(C)c(Cl)c1C1CCCN1C(=O)c1ccnn1C (stereo not given)	108%

Structure (SMILES)	Percent Effect
CNC(=O)[C@H]1CC[C@@H]2[C@@H](CCN2C(=O)N(C)C)O1	-9.576%
Cc1csc2c(N3CCC(NCCCC4CCOC4)CC3)ncnc12 (stereo not given)	7.139%
N#CCCN(CC1CCOC1)S(=O)(=O)c1cccc(Cl)c1 (stereo not given)	-9.345%
CCSc1cc(C(=O)NCc2ccccc2O)ccn1	-4.116%
O=C(NC1CC1)c1cc(NC(=O)N2CCOCC2)ccc1Cl	-10.77%
Cc1ccc(CNC(=O)NC2CCCN(c3ncccn3)C2)cn1 (stereo not given)	-0.9532%
CC(=O)N1CC(C)CN(C(=O)c2cnccn2)c2ccccc21 (stereo not given)	97.68%
COc1ccc(C)cc1CN(Cc1ncc(C)o1)C1CCN(C)C1 (stereo not given)	18.81%
Cc1cc(NC(=O)CNC2CCCN(c3cccnn3)C2)on1 (stereo not given)	92.8%
CS(=O)(=O)CCNC(=O)NCCc1cc2ccccc2o1	-10.03%
Cc1nc(C)n(CC2CCCN2CCC(=O)N2CCCCC2)n1 (stereo not given)	145.3%
CCCOC1CCCN(C(=O)c2[nH]nc(C)c2Br)C1 (stereo not given)	-6.367%
CC(=O)NCCNC(=O)NCCCc1cccc(F)c1	-6.354%
Cc1ccc(-c2nnc(CN3CCc4cnc(C)nc4C3)o2)cc1	-1.089%
CN(Cc1ccc(F)cc1)CC1(O)CCN(C(=O)c2ccccc2)C1 (stereo not given)	-10.29%
CC(C)N(C)CC(=O)Nc1ccc(-n2ccc(C(N)=O)n2)cc1	-7.566%
CC(C)(C)CN1CCCC12Cc1ccccc1CNC2=O (stereo not given)	188%
O=C(O)C(F)(F)F.c1csc(CN2CCO[C@H]3[C@H](OCC4CCCC4)CC[C@@H]32)n1	-7.308%
COCCCC1(CO)CCCN(CCc2ccccc2)C1 (stereo not given)	-12.43%
CN1CCN(Cc2cn3c(n2)CN(C(=O)c2cccn2C)CC3)CC1.O=C(O)C(F)(F)F.O=C(O)C(F)(F)F	2.395%
COCCN1C[C@H]2CC[C@@H]1CN(C(=O)CCc1n[nH]c(C)c1C)C2	0.4749%
